# Results taken from PubChem BioAssay (Tox21).
# Records with an inconclusive call do not appear. Where a call stands in place of a potency, no number is given. Some compounds were tested as several samples or in several runs, with calls that do not always agree. Calls of active or inactive are those of the source. The call rests on the fitted dose curve.
# Assays:
# [1] = target: Acetylcholinesterase (Homo sapiens) (UniProt P22303); experiment: Acetylcholinesterase (AChE) small molecule antagonists: colormetric cell-based qHTS assay (AID 1347395); further: nearly all actives have a fitted effect of over 30% in size; further: potency means the concentration at half of the fitted maximal effect
# Acetylcholinesterase (Homo sapiens), sequence (P22303 whole entry, looked up): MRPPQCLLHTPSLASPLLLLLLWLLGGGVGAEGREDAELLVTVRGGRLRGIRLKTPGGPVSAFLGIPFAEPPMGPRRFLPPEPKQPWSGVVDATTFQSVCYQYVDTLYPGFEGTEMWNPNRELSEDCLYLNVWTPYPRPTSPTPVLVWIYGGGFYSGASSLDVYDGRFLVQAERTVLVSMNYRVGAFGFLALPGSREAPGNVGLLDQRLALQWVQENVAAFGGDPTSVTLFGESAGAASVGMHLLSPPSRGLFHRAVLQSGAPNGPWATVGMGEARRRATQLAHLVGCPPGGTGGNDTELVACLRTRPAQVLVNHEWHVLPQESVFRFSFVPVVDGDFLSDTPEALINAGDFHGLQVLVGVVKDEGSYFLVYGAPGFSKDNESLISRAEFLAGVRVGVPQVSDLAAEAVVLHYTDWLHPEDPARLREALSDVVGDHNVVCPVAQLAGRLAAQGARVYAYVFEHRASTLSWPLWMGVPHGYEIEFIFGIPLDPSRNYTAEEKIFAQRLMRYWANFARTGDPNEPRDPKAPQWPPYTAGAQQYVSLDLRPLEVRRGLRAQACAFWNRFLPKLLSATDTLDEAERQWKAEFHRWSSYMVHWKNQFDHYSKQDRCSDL
# Summary of the method: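 Colorimetric read-out: DTNB detects thiocholine released when cellular AChE in SH-SY5Y cells hydrolyses acetylthiocholine. Cells attached overnight, received compound for 30 min at 37 C, then substrate mix for 90 min at 37 C.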
# [2] = target: Acetylcholinesterase (Homo sapiens) (UniProt P22303); experiment: Acetylcholinesterase (AChE) small molecule antagonists: enzyme-based qHTS assay (AID 1347397); conditions: Potency: AChE enzyme activity inhibition; outcome: AChE enzyme activity inhibition; further: nearly all actives have a fitted effect of over 55% in size
# Summary of the method: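 Recombinant human AChE, dispensed at 50 mU/mL, was preincubated with Tox21 10K compounds or DMSO vehicle for 30 min at room temperature. DTNB plus acetylthiocholine was then added, and thiocholine was measured colorimetrically after a further 10 min.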
# [3] = target: Acetylcholinesterase (Homo sapiens) (UniProt P22303); experiment: Acetylcholinesterase (AChE) small molecule antagonists: fluorescence cell-based qHTS assay (AID 1347398); conditions: Potency: AChE activity; outcome: AChE activity; further: nearly all actives have a fitted effect of over 50% in size
# Summary of the method: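 Human SH-SY5Y cells were plated overnight at 37 C, exposed to compound for 30 min at 37 C, 5% CO2, then given acetylthiocholine plus Thiolite Green for 40 min at room temperature; thiocholine fluorescence (Ex/Em 490/520 nm) reports endogenous AChE activity.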
# [4] = target: Acetylcholinesterase (Homo sapiens) (UniProt P22303); experiment: Acetylcholinesterase (AChE) small molecule antagonists: enzyme-based qHTS assay with human liver microsomes (AID 1347399); conditions: Potency: qHTS inhibition; outcome: qHTS inhibition; further: nearly all actives have a fitted effect of over 60% in size
# Summary of the method: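 Recombinant human AChE (50 mU/mL in the enzyme mix) and human liver microsomes (0.25 mg/mL final) were preincubated with compound and NADPH (0.25 mg/mL final) for 30 min at 37 C. Acetylthiocholine/DTNB was then added; thiocholine was read colorimetrically after 10 min at room temperature.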
compound,measurement,setting,value
CCCCCC(C)O (stereo unspecified),Potency,[1],inactive
same,Potency,[2],inactive
same,Potency,[3],inactive
same,Potency,[4],inactive
O=c1[nH]c2ccc(Cl)cc2o1,Potency,[1],inactive
same,Potency,[2],inactive
same,Potency,[3],inactive
same,Potency,[4],inactive
C#C[C@]1(O)CC[C@H]2[C@@H]3CCc4cc(O)ccc4[C@H]3CC[C@@]21C,Potency,[1],inactive
same,Potency,[2],inactive
same,Potency,[3],inactive
same,Potency,[4],inactive
Nc1ncnc2c1ncn2[C@@H]1O[C@H](CO)[C@@H](O)[C@H]1O,Potency,[1],inactive
same,Potency,[2],inactive
same,Potency,[3],inactive
same,Potency,[4],inactive
C=CC(=O)NC(C)(C)CS(=O)(=O)O,Potency,[1],inactive
same,Potency,[2],inactive
same,Potency,[3],inactive
same,Potency,[4],inactive
Oc1ccc(OCc2ccccc2)cc1,Potency,[1],inactive
same,Potency,[2],inactive
same,Potency,[4],inactive
CCN(CC)c1ccc(N=Nc2ccccc2)cc1,Potency,[1],inactive
same,Potency,[2],inactive
same,Potency,[3],inactive
same,Potency,[4],inactive
CCCCCCCCCCCCCCCCCC(=O)OCC(O)CO (stereo unspecified),Potency,[1],inactive
same,Potency,[2],inactive
same,Potency,[4],inactive
CC(C)(CO)COC(=O)C(C)(C)CO,Potency,[1],inactive
same,Potency,[2],inactive
same,Potency,[3],inactive
same,Potency,[4],inactive
CCOC(=O)C(C)(C)Oc1ccc(Cl)cc1,Potency,[1],inactive
same,Potency,[2],inactive
same,Potency,[3],inactive
same,Potency,[4],inactive
CCN1CCCC(OC(=O)C(c2ccccc2)c2ccccc2)C1 (stereo unspecified),Potency,[1],inactive
same,Potency,[2],inactive
same,Potency,[3],inactive
same,Potency,[4],inactive
CCCCC(CC)COC(=O)/C=C\C(=O)OCC(CC)CCCC (stereo unspecified),Potency,[1],inactive
same,Potency,[2],inactive
same,Potency,[3],inactive
same,Potency,[4],inactive
BrC1CCC(Br)C(Br)CCC(Br)C(Br)CCC1Br (stereo unspecified),Potency,[1],inactive
same,Potency,[2],inactive
same,Potency,[3],inactive
same,Potency,[4],inactive
CC(C)[N+](C)(CCOC(=O)C1c2ccccc2Oc2ccccc21)C(C)C,Potency,[1],inactive
same,Potency,[2],inactive
same,Potency,[4],inactive
CCn1nc(C)c2c1C(=O)NCC(c1ccc(O)cc1)=N2,Potency,[1],inactive
same,Potency,[2],inactive
same,Potency,[3],inactive
same,Potency,[4],inactive
CCN(CC)c1ccc(C(=C2C=CC(=[N+](CC)CC)C=C2)c2ccc(S(=O)(=O)O)cc2S(=O)(=O)[O-])cc1,Potency,[1],inactive
same,Potency,[2],inactive
same,Potency,[3],inactive
same,Potency,[4],inactive
COC(=O)CC(C)CCC=C(C)C (stereo unspecified),Potency,[1],inactive
same,Potency,[2],inactive
same,Potency,[3],inactive
same,Potency,[4],inactive
CC(C)(C)C1=CC(=O)C=C(C(C)(C)C)C1=O,Potency,[1],inactive
same,Potency,[2],inactive
same,Potency,[4],inactive
COC(=O)CC(=O)OC,Potency,[1],inactive
same,Potency,[2],inactive
same,Potency,[3],inactive
same,Potency,[4],inactive
CC(=O)N1C[C@H](O)C[C@H]1C(=O)O,Potency,[1],inactive
same,Potency,[2],inactive
same,Potency,[3],inactive
same,Potency,[4],inactive
CC(C)(C)C(=O)OCOC(=O)[C@@H]1N2C(=O)[C@@H](NC(=O)[C@H](N)c3ccccc3)[C@H]2SC1(C)C,Potency,[1],inactive
same,Potency,[2],inactive
same,Potency,[3],inactive
same,Potency,[4],inactive
CCCCCCCCCCC(=O)O,Potency,[1],inactive
same,Potency,[2],inactive
same,Potency,[3],inactive
same,Potency,[4],inactive
Cc1cc(C(C)(C)C)c(O)c(C(C)(C)C)c1,Potency,[1],inactive
same,Potency,[2],inactive
same,Potency,[4],inactive
C[C@@H]1CC[C@@]2(OC1)O[C@H]1C[C@H]3[C@@H]4CC[C@H]5C[C@@H](O)CC[C@]5(C)[C@H]4CC(=O)[C@]3(C)[C@H]1[C@@H]2C,"activity, negative = inhibition",[1],-3.52% [at 10.5 µM] (inactive)
same,"activity change, negative = inhibition",[2],-1.66% [at 10.5 µM] (inactive)
same,"activity change, negative = inhibition",[4],-3.36% [at 10.5 µM] (inactive)
COC(=O)Nc1nc2ccc(S(=O)c3ccccc3)cc2[nH]1 (stereo unspecified),Potency,[1],inactive
same,Potency,[2],inactive
same,Potency,[4],inactive
CCCC(C)=O,Potency,[1],inactive
same,Potency,[2],inactive
same,Potency,[4],inactive
C=CC(=O)OCCCCCCCCCC,Potency,[1],inactive
same,Potency,[2],inactive
same,Potency,[4],inactive
CNC(=O)c1cc(Oc2ccc(NC(=O)Nc3ccc(Cl)c(C(F)(F)F)c3)cc2)ccn1,Potency,[1],inactive
same,Potency,[2],inactive
same,Potency,[4],inactive
CN(C)c1ccc(C(=N)c2ccc(N(C)C)cc2)cc1,Potency,[1],7.01 µM (active) and inactive
same,Potency,[2],inactive
same,Potency,[4],inactive
CNC(=O)c1ccccc1,Potency,[1],inactive
same,Potency,[2],inactive
same,Potency,[4],inactive
O=Cc1ccccc1S(=O)(=O)O,Potency,[1],inactive
same,Potency,[2],inactive
same,Potency,[4],inactive
COC(=O)[C@@H]1CC2=CC(=O)CC[C@]2(C)[C@@]23O[C@@H]2C[C@@]2(C)[C@@H](CC[C@@]24CCC(=O)O4)[C@H]13,Potency,[1],inactive
same,Potency,[2],inactive
same,Potency,[4],inactive
Cc1c[nH]c2ccccc12,Potency,[1],inactive
same,Potency,[2],inactive
same,Potency,[4],inactive
CCOC(=O)[C@H](CCc1ccccc1)N[C@@H](C)C(=O)N1C(=O)N(C)C[C@H]1C(=O)O,Potency,[1],inactive
same,Potency,[2],inactive
same,Potency,[4],inactive
NS(=O)(=O)c1cc(-c2nn[nH]n2)c(NCc2cccs2)cc1Cl,Potency,[1],inactive
same,Potency,[2],inactive
same,Potency,[4],inactive
Cc1sccc1Br,Potency,[1],inactive
same,Potency,[2],inactive
same,Potency,[4],inactive
C=CCNC(N)=S,Potency,[1],inactive
same,Potency,[2],inactive
same,Potency,[4],inactive
O=C1C(N(CO)C(=O)NCO)N(CO)C(=O)N1CO (stereo unspecified),Potency,[1],inactive
same,Potency,[2],inactive
same,Potency,[4],inactive
C=C(C)C(=O)NCCC[N+](C)(C)C,Potency,[1],inactive
same,Potency,[2],inactive
same,Potency,[4],inactive
CC(=O)Nc1ccc(N)cc1,Potency,[1],inactive
same,Potency,[2],inactive
same,Potency,[4],inactive
Nc1ncnc2nc[nH]c12,Potency,[1],inactive
same,Potency,[2],inactive
same,Potency,[4],inactive
CC1=C(Br)C(=O)C(Br)=C/C1=C(/c1ccccc1S(=O)(=O)O)c1cc(Br)c(O)c(Br)c1C,Potency,[1],inactive
same,Potency,[2],inactive
same,Potency,[4],inactive
O=C(O)c1ccc(S(=O)(=O)N(Cl)Cl)cc1,Potency,[1],inactive
same,Potency,[2],inactive
same,Potency,[4],inactive
CC[C@H]1OC(=O)[C@H](C)[C@@H](O[C@H]2C[C@@](C)(OC)[C@@H](O)[C@H](C)O2)[C@H](C)[C@@H](O[C@@H]2O[C@H](C)C[C@H](N(C)C)[C@H]2O)[C@](C)(O)C[C@@H](C)/C(=N\OCOCCOC)[C@H](C)[C@@H](O)[C@]1(C)O,Potency,[1],inactive
same,Potency,[2],inactive
same,Potency,[4],inactive
O=C(O)c1ccc(O)cc1O,Potency,[1],inactive
same,Potency,[2],inactive
same,Potency,[4],inactive
O=C(O)c1ccccc1Nc1cccc(C(F)(F)F)c1,Potency,[1],inactive
same,Potency,[2],inactive
same,Potency,[4],inactive
CCC(=O)OCc1ccccc1,Potency,[1],inactive
same,Potency,[2],inactive
same,Potency,[4],inactive
CCOC(=O)CC(C(C)=O)C(C)=O,Potency,[1],inactive
same,Potency,[2],inactive
same,Potency,[4],inactive
CCOc1cc(OCC)c(C(=O)CCC(=O)O)cc1OCC,Potency,[1],inactive
same,Potency,[2],inactive
same,Potency,[4],inactive
COc1cccc(OC)c1C(=O)N[C@@H]1C(=O)N2[C@@H]1SC(C)(C)[C@@H]2C(=O)O,Potency,[1],inactive
same,Potency,[2],inactive
same,Potency,[4],inactive
OC[C@H]1O[C@@H]2O[C@H]3[C@H](O)[C@@H](O)[C@@H](O[C@H]4[C@H](O)[C@@H](O)[C@@H](O[C@H]5[C@H](O)[C@@H](O)[C@@H](O[C@H]6[C@H](O)[C@@H](O)[C@@H](O[C@H]7[C@H](O)[C@@H](O)[C@@H](O[C@H]1[C@H](O)[C@H]2O)O[C@@H]7CO)O[C@@H]6CO)O[C@@H]5CO)O[C@@H]4CO)O[C@@H]3CO,Potency,[1],inactive
same,Potency,[2],inactive
same,Potency,[4],inactive
CC(C)(C)c1ccc(OC2CCCCC2O)cc1 (stereo unspecified),Potency,[1],inactive
same,Potency,[2],inactive
same,Potency,[4],inactive
CC(C)(C)c1ccc(O)c(O)c1,Potency,[1],inactive
same,Potency,[2],inactive
same,Potency,[4],inactive
O=C1CCCCCCCCCCOCCCCO1,Potency,[1],inactive
same,Potency,[2],inactive
same,Potency,[4],inactive
C[C@@H](N)C(=O)O,Potency,[1],inactive
same,Potency,[2],inactive
same,Potency,[4],inactive
CC1=CC2C3CC(C=C3C)C2C1 (stereo unspecified),Potency,[1],inactive
same,Potency,[2],inactive
same,Potency,[4],inactive
CC1CCCC(=O)C1=O (stereo unspecified),Potency,[1],inactive
same,Potency,[2],inactive
same,Potency,[4],inactive
CO/N=C(/C(=O)N[C@@H]1C(=O)N2C(C(=O)O)=C(Cn3nnc(C)n3)CS[C@H]12)c1csc(N)n1,Potency,[1],inactive
same,Potency,[2],inactive
same,Potency,[4],inactive
O=C(O)c1cc2ccccc2nc1C(=O)O,Potency,[1],inactive
same,Potency,[2],inactive
same,Potency,[4],inactive
CCCCc1ccc(Cl)cc1,Potency,[1],inactive
same,Potency,[2],inactive
same,Potency,[4],inactive
CC(C)(c1ccccc1)c1ccccc1,Potency,[1],inactive
same,Potency,[2],inactive
same,Potency,[4],inactive
CC(C)NNC(=O)c1ccncc1,Potency,[1],inactive
same,Potency,[2],inactive
same,Potency,[4],inactive
CC(=O)c1ccc(S(=O)(=O)NC(=O)NC2CCCCC2)cc1,Potency,[1],inactive
same,Potency,[2],inactive
same,Potency,[4],inactive
COC(=O)c1ccc2cc(C(=O)OC)ccc2c1,"activity, negative = inhibition",[1],3.17% [at 23.6 µM] (inactive)
same,"activity change, negative = inhibition",[3],-7.2% [at 23.8 µM] (inactive)
same,"activity change, negative = inhibition",[4],-4.52% [at 23.6 µM] (inactive)
C=CC(=O)OCCCCCCOC(=O)C=C,Potency,[1],inactive
same,Potency,[2],inactive
same,Potency,[4],inactive
N#Cc1ccc(C(=O)O)cc1,Potency,[1],inactive
same,Potency,[3],inactive
same,Potency,[4],inactive
